HT1080 IDH1KD tx – kills HT-1080 cells with IDH1 knockdown; hit rate 2% among 360,000; Potency, µM (top dose mostly 46.1 µM), for inactives: at the highest dose activity, negative = toxicity, hits mostly cytotoxic; HT-1080 IDH1 knockdown viability, ATP luminescence, 48 h; AID 686971;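 note: potency is the fitted concentration of half-maximal effect; 0% = DMSO wells and -100% = cell-free medium wells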
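In this qHTS, HT-1080 cells depleted of IDH1 are exposed for 48 h at 37 °C to compound titrations. Toxicity is scored from CellTiter-Glo luminescence, with DMSO as full viability and medium alone as none.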
ELG1 DNA repair – inhibitors of ELG1-dependent DNA repair in HEK293T cells | HEK293T ELG1-luciferase reporter, luminescence, 16 h; DNA damage induced by 5-fluorouridine | Potency, µM (highest dose often 46.1 µM), without a hit: at the top dose activity change, negative = inhibition, most hits filed as inhibitors | hit rate 2.3% among 330,000 | AID 504467; note: potency is the fitted concentration of half-maximal effect; nearly all actives have a fitted effect of over 55% in size
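Luminescence from the luciferase reporter, measured 30 min after ONE-Glo reagent at room temperature, was the read-out. Beforehand, 2,000 cells per well were exposed for 16 hr at 37 °C to 5-fluorouridine together with compound or vehicle.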
HT1080NT lethal – kills 2HG-producing HT-1080-NT fibrosarcoma cells | Potency, µM (top dose mostly 46.1 µM), inactives show top-dose activity, negative = less viability, usual class: cytotoxic | HT-1080-NT fibrosarcoma viability, CellTiter-Glo ATP luminescence, 48 h | hit rate 1.6% among 360,000;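 note: NT is the 2HG producing partner of a matched IDH1 knockdown line; potency is the fitted concentration of half-maximal effect; 0% = DMSO-treated cells and -100% = media-only wells without cells; nearly all actives have a fitted effect of over 55% in size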
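Luminescent CellTiter-Glo readout after 48 hours of compound exposure at 37 degrees C defined viability of HT-1080-NT cells. Activity was normalized to DMSO wells and cell-free media wells; concentration-response curves were fitted and assigned curve classes.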
DT40 TDP1 no CPT – qHTS for Inhibitors of human tyrosyl-DNA phosphodiesterase 1 (TDP1): qHTS in cells in absence of CPT. hit rate 15% among 420,000. Potency, µM (highest dose often 46.2 µM), for inactives: at the top dose activity change, negative = growth inhibition, actives largely listed as inhibitors. DT40 Tdp1-/- hTDP1 cells, no CPT, ATP luminescence, 48 h; note: potency is the fitted concentration of half-maximal effect; nearly all actives have a fitted effect of over 55% in size
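Growth kinetics read by CellTiter-Glo luminescence after ≥48 hr at 37 °C. Cells: DT40 Tdp1-/- stably carrying human TDP1, 400 per well, compound exposure in the absence of CPT (DMSO vehicle).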
DT40 TDP1 CPT – DT40-hTDP1 cell growth loss with CPT | chicken DT40 Tdp1-/-;hTDP1 cells + 20 nM CPT, ATP luminescence, 48 h | Potency, µM (highest dose often 46.2 µM), without a hit: at the highest dose activity change, negative = growth inhibition, hits mostly inhibitors | hit rate 12% among 420,000 | AID 686979; note: potency is the fitted concentration of half-maximal effect; nearly all actives have a fitted effect of over 55% in size
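Cell growth measured by CellTiter-Glo luminescence after a minimum 48 h, 37 C compound exposure with 20 nM CPT in Tdp1-knockout DT40 cells stably expressing hTDP1, seeded 400/well; qHTS titration format.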
IL-1B inflam inh – inhibitors of inflammasome signaling (IL-1 beta secretion). THP-1 LPS/ATP IL-1B secretion, AlphaLISA, 16 h; stronger effect = lower value. activity change, % at 57.5 µM. hit rate 4.7% among 360,000. AID 743279; in the data active = activity change below about -50%; inconclusive = mostly about -30% to -49%
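Secreted IL-1B measured by AlphaLISA bead assay after 16 h compound exposure of THP-1 cells; compounds (final up to 57.5 uM) added 1 h before LPS (250 ng/mL) and ATP (1.25 mM) stimulation; lower signal means less secretion.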
* hit, by the source's call; ? = inconclusive; . = no result shown. An excerpt weighted towards active compounds, which were near 19% of everything screened. Unless noted, calls come from the whole dose curve; as a rule, active = well fitted curve in the direction sought with a large enough effect; inconclusive = small, poorly fitted or top-dose-only effect, or another doubt; inactive = no such curve, though single readings can be large; an effect the other way counts as inactive or inconclusive. Unless noted, % is set by controls: 0 for no effect and ±100 for the full control effect.

SMILES	HT1080 IDH1KD tx	ELG1 DNA repair	HT1080NT lethal	DT40 TDP1 no CPT	DT40 TDP1 CPT	IL-1B inflam inh
Cc1c(C(=O)OCC(C)C)[nH]c2c1C(=O)CC(c1cccs1)C2 (stereo not given)	1.3µM*	-2%	1.6µM*	3.7µM*	2.9µM*	60
O=C(NCCCN1CCN(c2ccc(F)cc2)CC1)c1ccc2nc(Cc3ccccc3)oc2c1	.	.	.	21µM*	13µM*	.
COc1ccc(-c2c(-c3cc(OC)cc(OC)c3)n(C)c3ccc(-c4ccc5c(c4)OCCO5)cc23)cc1	5%	?	7%	?	-25%	5
Cc1ccc(-c2nn(-c3cc(N4CCNCC4)ccc3[N+](=O)[O-])c(=O)c3ccccc23)cc1	?	-10%	15µM*	4.1µM*	3.7µM*	-182*
Fc1cccc(/C=C2\CCCC3=C2NC(=S)NC3c2cccc(F)c2)c1 (stereo not given)	-9%	?	-18%	21µM*	?	-12
COc1cccc(NC(=O)c2sc3nc(C)c(C(=O)Nc4ccc(C)cc4C)c(-c4ccc(C)o4)c3c2N)c1	.	.	.	6.5µM*	10µM*	.
CC(C)c1ccc(/C=N/NC(=O)c2ccccn2)cc1	?	?	?	-11%	0.033µM*	-53*
O=C(c1csnn1)N1CCC2(CCCN(c3ncccn3)C2)CC1	.	.	.	-7%	10%	.
COc1ccc(S(=O)(=O)N(C)CC(=O)NCCCN2CCOCC2)cc1C	23%	.	10%	-26%	?	25
Cc1cc(C)c2c(-n3cccc3)c(C(=O)NNS(=O)(=O)c3ccc(Br)cc3)sc2n1	-18%	5%	-8%	-16%	2%	16
CCOC(=O)c1ccc2[nH]c(CSc3nnc(-c4cccc(F)c4)n3C)cc(=O)c2c1	.	.	.	2%	2%	.
c1ccc(-c2cn3c4c(sc3n2)CCCC4)cc1	?	?	11µM*	?	?	-17
COc1ccccc1CNC(=O)C(NC(=O)c1ccccc1)C(C)C (stereo not given)	8%	6%	6%	-9%	-16%	0
CCOCCCN1C(=O)c2[nH]nc(-c3ccccc3O)c2C1c1ccc(CC)cc1 (stereo not given)	.	.	.	16µM*	21µM*	.
CN(c1ccc(OCC(=O)Nc2nc(-c3ccccc3)cs2)cc1)S(=O)(=O)c1ccc(F)cc1	-4%	?	8%	21µM*	18µM*	19
CN(C)S(=O)(=O)c1ccc(NC(=O)COC(=O)CC2CC3CCC2C3)cc1 (stereo not given)	5%	9%	6%	-2%	-14%	0
O=C(Nc1ncnc2c1ncn2[C@@H]1O[C@H](/C=C/C(=O)N2CCN(c3ccc(F)cc3)CC2)[C@@H](O)[C@H]1O)c1ccccc1	13%	.	8%	0%	-4%	?
OC(c1ccc(F)c(F)c1)c1nc(-c2cnc3ccccc3c2)cs1 (stereo not given)	-28%	.	?	21µM*	?	22
CCO/C(C)=N/Oc1cnc2ccccc2c1	2%	.	13%	-19%	-12%	38
CCOC(=O)c1oc2ccccc2c1NC(=O)CCl	?	?	-20%	7.3µM*	10µM*	?
COc1ccc2nc(Nc3sc4c(c3C(N)=O)CCCC4)sc2c1	-6%	?	-13%	?	16µM*	-100*
CC1CCCCN1CCCNC(=O)Cn1ncc2c3ccccc3n(Cc3ccccc3)c2c1=O (stereo not given)	.	.	.	-20%	10%	.
COc1ccccc1Nc1ncc(C(=O)N2CCN(Cc3ccc(OC)c(OC)c3OC)CC2)c2ccccc12	-27%	?	?	?	18µM*	-73*

Screens (PubChem BioAssay)
